# Tests used:
# [1] = molecular target: T1, Aspartate--tRNA(Asp/Asn) ligase (Mycobacterium tuberculosis (strain ATCC 25618 / H37Rv)) (UniProt P9WFW3); assay: Assay for Asp RNA synthetase-1 from Mycobacterium tuberculosis; type: functional; parameters: scale not given: direction of the effect not stated beside the values; settings: 30 µM; note: in the data most compounds retested in dose-response had high values
# T1 sequence (whole entry): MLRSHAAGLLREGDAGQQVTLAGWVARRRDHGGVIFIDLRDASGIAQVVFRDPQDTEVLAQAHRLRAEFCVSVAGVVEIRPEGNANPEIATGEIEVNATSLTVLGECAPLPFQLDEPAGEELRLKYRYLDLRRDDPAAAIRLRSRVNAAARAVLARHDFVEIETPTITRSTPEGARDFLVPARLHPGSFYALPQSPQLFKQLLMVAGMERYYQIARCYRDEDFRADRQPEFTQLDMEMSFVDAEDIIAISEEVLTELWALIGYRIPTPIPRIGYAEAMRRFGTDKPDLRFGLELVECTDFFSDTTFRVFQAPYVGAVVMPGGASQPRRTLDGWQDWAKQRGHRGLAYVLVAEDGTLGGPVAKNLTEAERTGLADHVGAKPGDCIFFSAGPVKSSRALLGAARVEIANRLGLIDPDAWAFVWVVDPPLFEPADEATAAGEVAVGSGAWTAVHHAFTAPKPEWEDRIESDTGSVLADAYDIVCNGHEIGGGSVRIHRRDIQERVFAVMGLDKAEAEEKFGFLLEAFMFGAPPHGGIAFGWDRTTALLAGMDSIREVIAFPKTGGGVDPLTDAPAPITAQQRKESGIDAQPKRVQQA
# [2] = molecular target: Shiga toxin 2 (Escherichia coli O157:H7) (UniProt P09385+P09386); assay: E. coli 0.157:H7 Shiga Toxin SOP - stx2 screening assay; type: functional; parameters: scale not given: direction of the effect not stated beside the values; settings: 30 µM
Compound,Percent Effect [1],Percent Effect [2]
O=S(=O)(c1ccccc1)N1CCCN(CCCn2ccnc2)CC1,-2.67%,-12.6%
COc1ccc(CN2C[C@@H](OCc3csc(C)n3)[C@H]3COC[C@H]32)cc1,-1.16%,-12.3%
COc1cccc(CCC2CCCN(C(=O)C3=NN(C)C(=O)CC3)C2)c1 (centres undefined),1.75%,-7.25%
CNC(=O)CCCNCc1c(C)nn(C)c1N(C)C,2.12%,-15.3%
O=C(NCCCn1ccnc1)N1CCN(c2cccs2)CC1,-0.0463%,-102%
O=C(NCc1cc(O)ncn1)C1CCOc2ccccc2C1 (centres undefined),-6.23%,16%
Cc1cnnn1Cc1ncn2c1CN(Cc1cccs1)CCC2,-1.27%,-3.58%
CCn1nc(C)c2nc(C(C)C)nc(NCCOC)c21,-2.09%,-4.71%
Cc1cc(C)n(CC2CN(Cc3nnsc3Cl)CCO2)n1 (centres undefined),-1.81%,31.3%
COc1cccc(CNCCc2cc(F)cc3c2OCOC3)c1,-4.9%,-27.3%
CC(C)c1nc(C2CCCN(Cc3nnc(C4CC4)o3)C2)no1 (centres undefined),-2.16%,-7.91%
CNS(=O)(=O)c1cccc(C(C)NCc2ccccc2)c1 (centres undefined),-1.42%,-14.4%
CCOCCn1c(=O)[nH]c2cc(C(=O)N(C)Cc3nc(C)cs3)ccc21,1.06%,-4.35%
CN(Cc1cccc(F)c1)C(=O)CN1CCCC1CCc1ccccc1 (centres undefined),-1.52%,-33.4%
CCc1nc2ccccc2c(=O)n1CC1(O)CCN(S(C)(=O)=O)CC1,4.54%,-2.21%
Cc1ccc(CN2CCCn3nnc(COCC4CC4)c3C2)s1,-4.16%,0.0593%
CC(C)Cc1noc(CN2CCCC(Cn3cncn3)C2)n1 (centres undefined),-2.91%,-14.7%
Cc1cc(N(C)C)nc(C2(C)CCCN2C(=O)c2cnccn2)n1 (centres undefined),1.19%,-0.274%
Cc1nn(C)c(N2CCOCC2)c1CNCc1ccnc(N(C)C)c1,-1.27%,25.6%
Cc1cccc(CNC(CN2CCN(C)CC2)c2ccccc2)c1 (centres undefined),3.03%,-5.1%
O=C(CCc1cc2n(n1)CCN(Cc1ncc[nH]1)C2)N1CCCC1,-0.827%,-2%
COc1cnc(N2CCC(Oc3ccccc3OC)(C(=O)O)CC2)nc1,-1.16%,-0.671%
CC(C)c1noc(CCC(=O)NCC2CCS(=O)(=O)C2)n1 (centres undefined),-3.63%,-17.1%
CN(Cc1ccc(F)cc1)[C@@H]1CN(C(=O)c2cccs2)C[C@H]1O,4.22%,-17.2%

Compound,Percent Effect [1],Percent Effect [2]
CC(C)Cc1noc(CN2CCOCC2)n1,-2.59%,29.5%
Cc1cc(C(=O)N2C[C@@H](C(=O)O)[C@H](c3ccccc3C)C2)c(C)o1,6.11%,-22%
CC(C)c1nnc2n1CCN(C(=O)c1ccc3cc[nH]c3c1)C2,-2.98%,3.97%
Cc1cc(C(=O)N[C@@H]2CCNC[C@H]2O)ccc1Cl,2.13%,14.6%
COCC(c1cccc(C(F)(F)F)c1)N(C)C(=O)c1cc(C)no1 (centres undefined),-1.95%,27.2%
O=C(c1cc(Cl)c2c(c1)OCO2)N1CCN(c2nccs2)CC1,-0.23%,-4.3%
Cc1ccc(Nc2nccc(C3CN(CC(N)=O)C3)n2)nc1,-1.29%,-33.3%
CC(C)c1nc2n(n1)CC(NCc1nnc(C(C)C)o1)CC2 (centres undefined),5.81%,19.6%
Cc1ccc2cc(CNCCCN3CCOCC3)c(=O)[nH]c2c1,-2.01%,-12.7%
CC(C)[C@H](NC(=O)NC1CCS(=O)(=O)C1)C(=O)NCc1cccnc1 (some centres undefined),-2.09%,-28.7%
O=S(=O)(C1CC1)N1CCOCC2(CCN(c3ccccn3)C2)C1 (centres undefined),8.28%,-47.5%
O=C(CCCOCc1ccccc1)N1CCCC1c1ccccn1 (centres undefined),-1.14%,-0.85%
Cc1ncnc2c1CCN(Cc1cccs1)CC2,9.2%,-21.2%
CCc1cc(NCCc2ccc(O)cc2)n2nccc2n1,5.69%,5.92%
COCCN1CC(C(=O)NCc2ccnc(-n3cccn3)c2)CC1=O (centres undefined),-0.544%,-36.8%
CCc1nccn1C1CCCN(C(=O)c2cnn3ccc(C)nc23)C1 (centres undefined),0.632%,11.2%
CC1CCN(S(=O)(=O)NCC2CCOc3ccccc3C2)CC1 (centres undefined),0.0297%,5.97%
Cc1cc(C(=O)NCc2ccccn2)no1,-4.62%,-0.424%
Cc1nn(C)c(C)c1C1CCCN1Cc1nc(-c2ccco2)no1 (centres undefined),-6.56%,-26.9%
COc1ccc(CNCCc2cc(F)cc3c2OCOC3)cc1O,3.65%,-23.1%
CC(C)N(C)C(=O)C1=NOC2(CCN(C(=O)c3ccc(Cl)cc3)C2)C1 (centres undefined),1.19%,-2.21%
Cn1cc(CCC(=O)N2CCN(Cc3ccncc3)CC2)cn1,-1.76%,1.29%
CCc1noc(C(C)N2CCN(Cc3nnc(C4CC4)o3)CC2)n1 (centres undefined),-4.98%,10.9%
